{"source": "paper PMC8384837", "about": "“Expanding the binding specificity for RNA recognition by a PUF domain”", "assay_in_all_cases": "yeast three-hybrid, YBZ-1, SC-Leu-His + 0.5 mM 3-AT, 4 days", "conditions_in_all_cases": "tags: N-Gal4 AD-HA kept; label: inside an RPR1-promoter hybrid RNA with tandem MS2 sites; ssRNA", "key": {"PUM1 PUF domain R8-SFR": {"biological_target": "PUM1 PUF domain R8-SFR (Homo sapiens, UniProt Q14671 828-1176, N1122S;Y1123F;Q1126R)", "sequence (Q14671 828-1176 N1122S/Y1123F/Q1126R)": "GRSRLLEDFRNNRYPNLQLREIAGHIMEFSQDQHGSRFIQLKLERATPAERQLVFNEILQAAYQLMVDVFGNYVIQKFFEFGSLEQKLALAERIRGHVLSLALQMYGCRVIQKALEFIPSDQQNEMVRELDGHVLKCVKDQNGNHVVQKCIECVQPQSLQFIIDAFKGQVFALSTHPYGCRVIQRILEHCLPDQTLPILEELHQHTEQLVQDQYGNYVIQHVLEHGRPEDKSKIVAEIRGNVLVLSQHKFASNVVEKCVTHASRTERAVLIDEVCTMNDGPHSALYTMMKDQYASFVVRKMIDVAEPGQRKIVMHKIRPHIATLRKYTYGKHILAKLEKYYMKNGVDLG", "how_it_was_run": "(§1)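 Repeat regions from input (SC-Leu) and selection (SC-Leu-His + 0.5 mM 3-AT) plates were PCR-amplified and Illumina-sequenced after four days of growth. The cells were strain YBZ-1 with a LexA–MS2 coat fusion and a HIS3 reporter, co-expressing Pumilio-1 PUF domain libraries and matching RNA elements from a centromeric plasmid. The interaction score is the log change in variant frequency from input to selection, taken in log2 with a pseudocount of 1 for absent variants.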"}, "PUM1 PUF domain R5-KFG": {"biological_target": "PUM1 PUF domain R5-KFG (Homo sapiens, UniProt Q14671 828-1176, C1007K;R1008F;Q1011G)", "sequence (Q14671 828-1176 C1007K/R1008F/Q1011G)": "as the sequence (Q14671 828-1176 N1122S/Y1123F/Q1126R) above, with C180K, R181F, Q184G, S295N, F296Y, R299Q counted along it", "how_it_was_run": "as §1"}, "PUM1 PUF domain R5-ERS": {"biological_target": "PUM1 PUF domain R5-ERS (Homo sapiens, UniProt Q14671 828-1176, C1007E;Q1011S)", "sequence (Q14671 828-1176 C1007E/Q1011S)": "as the sequence (Q14671 828-1176 N1122S/Y1123F/Q1126R) above, with C180E, Q184S, S295N, F296Y, R299Q counted along it", "how_it_was_run": "as §1"}, "PUM1 PUF domain R5-DWG": {"biological_target": "PUM1 PUF domain R5-DWG (Homo sapiens, UniProt Q14671 828-1176, C1007D;R1008W;Q1011G)", "sequence (Q14671 828-1176 C1007D/R1008W/Q1011G)": "as the sequence (Q14671 828-1176 N1122S/Y1123F/Q1126R) above, with C180D, R181W, Q184G, S295N, F296Y, R299Q counted along it", "how_it_was_run": "as §1"}, "PUM1 PUF domain R1-GFR": {"biological_target": "PUM1 PUF domain R1-GFR (Homo sapiens, UniProt Q14671 828-1176, S863G;R864F;Q867R)", "sequence (Q14671 828-1176 S863G/R864F/Q867R)": "as the sequence (Q14671 828-1176 N1122S/Y1123F/Q1126R) above, with S36G, R37F, Q40R, S295N, F296Y, R299Q counted along it", "how_it_was_run": "as §1"}, "PUM1 PUF domain R1-KGA": {"biological_target": "PUM1 PUF domain R1-KGA (Homo sapiens, UniProt Q14671 828-1176, S863K;R864G;Q867A)", "sequence (Q14671 828-1176 S863K/R864G/Q867A)": "as the sequence (Q14671 828-1176 N1122S/Y1123F/Q1126R) above, with S36K, R37G, Q40A, S295N, F296Y, R299Q counted along it", "how_it_was_run": "as §1"}, "PUM1 PUF domain R3-MRE": {"biological_target": "PUM1 PUF domain R3-MRE (Homo sapiens, UniProt Q14671 828-1176, C935M;Q939E)", "sequence (Q14671 828-1176 C935M/Q939E)": "as the sequence (Q14671 828-1176 N1122S/Y1123F/Q1126R) above, with C108M, Q112E, S295N, F296Y, R299Q counted along it", "how_it_was_run": "as §1"}, "PUM1 PUF domain R8-IWK": {"biological_target": "PUM1 PUF domain R8-IWK (Homo sapiens, UniProt Q14671 828-1176, N1122I;Y1123W;Q1126K)", "sequence (Q14671 828-1176 N1122I/Y1123W/Q1126K)": "as the sequence (Q14671 828-1176 N1122S/Y1123F/Q1126R) above, with S295I, F296W, R299K counted along it", "how_it_was_run": "as §1"}, "PUM1 PUF domain R7-NTG": {"biological_target": "PUM1 PUF domain R7-NTG (Homo sapiens, UniProt Q14671 828-1176, S1079N;N1080T;E1083G)", "sequence (Q14671 828-1176 S1079N/N1080T/E1083G)": "as the sequence (Q14671 828-1176 N1122S/Y1123F/Q1126R) above, with S252N, N253T, E256G, S295N, F296Y, R299Q counted along it", "how_it_was_run": "as §1"}, "PUM1 PUF domain R1-KMS": {"biological_target": "PUM1 PUF domain R1-KMS (Homo sapiens, UniProt Q14671 828-1176, S863K;R864M;Q867S)", "sequence (Q14671 828-1176 S863K/R864M/Q867S)": "as the sequence (Q14671 828-1176 N1122S/Y1123F/Q1126R) above, with S36K, R37M, Q40S, S295N, F296Y, R299Q counted along it", "how_it_was_run": "as §1"}}, "data": [{"sequence": "GGCUAGAACUAGUGGAUCCCCCGGCGCCCGGCGGCUCGAGCCCGGGUAAGUGUAAAUAGUCUGCAUGCCGCCGGGCGCCAUGCCUGCAGGUCGACUCUAGAAAACAUG", "values": [{"measurement": "binding signal", "setting": "PUM1 PUF domain R8-SFR", "value": "5.31 log2 enrichment (interaction score)"}, {"measurement": "binding signal", "setting": "PUM1 PUF domain R5-KFG", "value": "3.88 log2 enrichment (interaction score)"}, {"measurement": "binding signal", "setting": "PUM1 PUF domain R5-ERS", "value": "3.92 log2 enrichment (interaction score)"}, {"measurement": "binding signal", "setting": "PUM1 PUF domain R5-DWG", "value": "2.74 log2 enrichment (interaction score)"}]}, {"sequence": "GGCUAGAACUAGUGGAUCCCCCGGCGCCCGGCGGCUCGAGCCCGGGUAAGUGUAAAUCGUCUGCAUGCCGCCGGGCGCCAUGCCUGCAGGUCGACUCUAGAAAACAUG", "values": [{"measurement": "binding signal", "setting": "PUM1 PUF domain R1-GFR", "value": "5.46 log2 enrichment (interaction score)"}, {"measurement": "binding signal", "setting": "PUM1 PUF domain R1-KGA", "value": "3.08 log2 enrichment (interaction score)"}]}, {"sequence": "GGCUAGAACUAGUGGAUCCCCCGGCGCCCGGCGGCUCGAGCCCGGGUAAGUGUAAGUAGUCUGCAUGCCGCCGGGCGCCAUGCCUGCAGGUCGACUCUAGAAAACAUG", "values": [{"measurement": "binding signal", "setting": "PUM1 PUF domain R3-MRE", "value": "5.14 log2 enrichment (interaction score)"}]}, {"sequence": "GGCUAGAACUAGUGGAUCCCCCGGCGCCCGGCGGCUCGAGCCCGGGUAAGUGUUAAUAGUCUGCAUGCCGCCGGGCGCCAUGCCUGCAGGUCGACUCUAGAAAACAUG", "values": [{"measurement": "binding signal", "setting": "PUM1 PUF domain R5-KFG", "value": "5.35 log2 enrichment (interaction score)"}, {"measurement": "binding signal", "setting": "PUM1 PUF domain R5-DWG", "value": "5.02 log2 enrichment (interaction score)"}]}, {"sequence": "GGCUAGAACUAGUGGAUCCCCCGGCGCCCGGCGGCUCGAGCCCGGGUAAGUGUAAUUAGUCUGCAUGCCGCCGGGCGCCAUGCCUGCAGGUCGACUCUAGAAAACAUG", "values": [{"measurement": "binding signal", "setting": "PUM1 PUF domain R3-MRE", "value": "0.23 log2 enrichment (interaction score)"}]}, {"sequence": "GGCUAGAACUAGUGGAUCCCCCGGCGCCCGGCGGCUCGAGCCCGGGUAAGGGUAAAUAGUCUGCAUGCCGCCGGGCGCCAUGCCUGCAGGUCGACUCUAGAAAACAUG", "values": [{"measurement": "binding signal", "setting": "PUM1 PUF domain R8-IWK", "value": "2.04 log2 enrichment (interaction score)"}]}, {"sequence": "GGCUAGAACUAGUGGAUCCCCCGGCGCCCGGCGGCUCGAGCCCGGGUAAGUGUGAAUAGUCUGCAUGCCGCCGGGCGCCAUGCCUGCAGGUCGACUCUAGAAAACAUG", "values": [{"measurement": "binding signal", "setting": "PUM1 PUF domain R5-ERS", "value": "2.69 log2 enrichment (interaction score)"}, {"measurement": "binding signal", "setting": "PUM1 PUF domain R5-DWG", "value": "4.74 log2 enrichment (interaction score)"}]}, {"sequence": "GGCUAGAACUAGUGGAUCCCCCGGCGCCCGGCGGCUCGAGCCCGGGUAAGUGUCAAUAGUCUGCAUGCCGCCGGGCGCCAUGCCUGCAGGUCGACUCUAGAAAACAUG", "values": [{"measurement": "binding signal", "setting": "PUM1 PUF domain R5-KFG", "value": "5.1 log2 enrichment (interaction score)"}, {"measurement": "binding signal", "setting": "PUM1 PUF domain R5-ERS", "value": "0.61 log2 enrichment (interaction score)"}, {"measurement": "binding signal", "setting": "PUM1 PUF domain R5-DWG", "value": "2.09 log2 enrichment (interaction score)"}]}, {"sequence": "GGCUAGAACUAGUGGAUCCCCCGGCGCCCGGCGGCUCGAGCCCGGGUAAGUUUAAAUAGUCUGCAUGCCGCCGGGCGCCAUGCCUGCAGGUCGACUCUAGAAAACAUG", "values": [{"measurement": "binding signal", "setting": "PUM1 PUF domain R7-NTG", "value": "5.69 log2 enrichment (interaction score)"}]}, {"sequence": "GGCUAGAACUAGUGGAUCCCCCGGCGCCCGGCGGCUCGAGCCCGGGUAAGCGUAAAUAGUCUGCAUGCCGCCGGGCGCCAUGCCUGCAGGUCGACUCUAGAAAACAUG", "values": [{"measurement": "binding signal", "setting": "PUM1 PUF domain R8-SFR", "value": "4.79 log2 enrichment (interaction score)"}]}, {"sequence": "GGCUAGAACUAGUGGAUCCCCCGGCGCCCGGCGGCUCGAGCCCGGGUAAGUGUAAAUUGUCUGCAUGCCGCCGGGCGCCAUGCCUGCAGGUCGACUCUAGAAAACAUG", "values": [{"measurement": "binding signal", "setting": "PUM1 PUF domain R1-GFR", "value": "2.65 log2 enrichment (interaction score)"}, {"measurement": "binding signal", "setting": "PUM1 PUF domain R1-KMS", "value": "3.69 log2 enrichment (interaction score)"}, {"measurement": "binding signal", "setting": "PUM1 PUF domain R1-KGA", "value": "3.21 log2 enrichment (interaction score)"}]}]}
